The values below come from PubChem BioAssay.

The nature of test [1]: E. coli DRC41 culture turbidity changes, primary screen, E. coli filamentation inducer project, strain DRC41, OD650, 48 h (AID 1152).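 Note: E. coli MC1000 strain DRC41 lacking acrAB efflux pump and sulA.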 The settings on record: E. coli DRC41 (acrAB sulA), higher = more signal, called active from +8 up or from −8 down.
Test [2] can be described thus: small-molecule binders of probe aLefty1, primary screen, biochemical, small-molecule microarray, 635/667 nm fluorescence (AID 1153).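 Note: score merges spot fluorescence with signal-to-noise ratio from the scanned slide images.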 The settings on record: higher = more signal.
Test [3] in a line: PSAC antagonists in infected red cells, primary screen, cell-based, P. falciparum Indochina, OD700, 1 h (AID 1154). Conditions: P. falciparum Indochina infected RBC osmotic lysis, higher = more signal, called active from +8 up or from −8 down.
Test [4] in a line: PSAC antagonists in infected red cells, primary screen, cell-based, P. falciparum Indochina, OD700, 2 h (AID 1155).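 Note: lysis reports solute entry through the parasite surface anion channel PSAC; channel blockers reduce lysis of infected cells.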 Conditions: P. falciparum Indochina infected erythrocytes, osmotic lysis OD700; higher = more signal, called active from +8 up or from −8 down.
The nature of test [5]: osmotic lysis modulators in infected erythrocytes, primary screen, PSAC antagonist project, cell-based, P. falciparum Indochina, OD700, 3 h (AID 1156). The settings on record: higher = more signal, called active from +8 up or from −8 down.
The nature of test [6]: PSAC antagonists in infected red cells, primary screen, cell-based, P. falciparum Indochina, OD700, 18 h (AID 1157). Conditions: P. falciparum Indochina infected erythrocytes, osmotic lysis OD700, 18 h; higher = more signal, called active from +8 up or from −8 down.
The nature of test [7]: modulators of S6 phosphorylation in cells, primary screen, cell-based, A549, cytoblot, luminescence, serum-stimulated (AID 1158).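 Note: serum-stimulated A549 lung adenocarcinoma cells; signal is phosphorylated S6 detected by cytoblot immunostaining with HRP secondary.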 The settings on record: A549 phospho-S6 cytoblot, 5 h, higher = more signal.
In test [8] the target is NADPH oxidase 2 (Homo sapiens) (UniProt P04839). Put plainly: NOX2-dependent H2O2 signal modulators, primary screen, NOX inhibitor project, cell-based, HEK293-NOX2, PMA-stimulated, Amplex Red fluorescence (AID 1159). Note: test concentration not given here. The settings on record: 45 min, higher = more signal, called active from +8 up or from −8 down.
Sequence of NADPH oxidase 2 (Homo sapiens) (P04839 whole entry, looked up): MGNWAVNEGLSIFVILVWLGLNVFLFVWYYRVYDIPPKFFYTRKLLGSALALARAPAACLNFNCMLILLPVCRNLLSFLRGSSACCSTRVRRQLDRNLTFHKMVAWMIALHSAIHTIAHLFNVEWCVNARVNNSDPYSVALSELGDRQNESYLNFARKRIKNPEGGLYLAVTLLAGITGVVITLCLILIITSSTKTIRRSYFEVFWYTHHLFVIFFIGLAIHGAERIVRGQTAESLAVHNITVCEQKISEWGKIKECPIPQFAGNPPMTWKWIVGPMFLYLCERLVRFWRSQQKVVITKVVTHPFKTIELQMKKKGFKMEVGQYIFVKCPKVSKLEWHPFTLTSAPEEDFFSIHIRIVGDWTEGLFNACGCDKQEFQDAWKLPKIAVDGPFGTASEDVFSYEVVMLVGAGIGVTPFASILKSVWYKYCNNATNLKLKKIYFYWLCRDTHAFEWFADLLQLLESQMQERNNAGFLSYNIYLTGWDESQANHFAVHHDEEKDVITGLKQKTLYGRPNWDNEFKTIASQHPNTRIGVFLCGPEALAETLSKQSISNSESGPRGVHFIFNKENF
In test [9] the target is NADPH oxidase 4 (Homo sapiens) (UniProt Q9NPH5). Put plainly: NOX4-dependent H2O2 signal modulators, primary screen, NOX inhibitor project, cell-based, HEK293-NOX4, tetracycline-induced, Amplex Red fluorescence (AID 1160). The settings on record: 45 min, higher = more signal, called active from +8 up or from −8 down.
Sequence of NADPH oxidase 4 (Homo sapiens) (Q9NPH5 whole entry, looked up): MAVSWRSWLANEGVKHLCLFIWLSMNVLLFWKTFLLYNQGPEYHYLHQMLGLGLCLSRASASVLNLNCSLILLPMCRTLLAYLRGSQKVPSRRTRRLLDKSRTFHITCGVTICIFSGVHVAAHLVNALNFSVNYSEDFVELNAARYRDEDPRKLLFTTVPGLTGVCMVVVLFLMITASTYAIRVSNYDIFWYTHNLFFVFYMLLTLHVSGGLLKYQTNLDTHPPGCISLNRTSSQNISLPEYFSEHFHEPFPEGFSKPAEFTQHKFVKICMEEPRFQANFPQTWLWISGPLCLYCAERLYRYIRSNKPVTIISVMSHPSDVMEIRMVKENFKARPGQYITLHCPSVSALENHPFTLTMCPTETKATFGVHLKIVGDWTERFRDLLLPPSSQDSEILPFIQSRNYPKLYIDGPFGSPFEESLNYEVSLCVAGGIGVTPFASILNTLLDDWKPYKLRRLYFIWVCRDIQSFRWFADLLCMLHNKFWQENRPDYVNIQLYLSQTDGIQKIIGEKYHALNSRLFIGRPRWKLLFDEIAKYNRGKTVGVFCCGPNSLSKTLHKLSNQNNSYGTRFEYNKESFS
Test [10] deals with NADPH oxidase 5 (Homo sapiens) (UniProt Q96PH1). Put plainly: NOX5-dependent H2O2 signal modulators, primary screen, NOX inhibitor project, cell-based, HEK293-NOX5, Amplex Red fluorescence (AID 1161). Conditions: HEK293-NOX5, ionomycin, 45 min, higher = more signal.
Sequence of NADPH oxidase 5 (Homo sapiens) (Q96PH1 whole entry, looked up): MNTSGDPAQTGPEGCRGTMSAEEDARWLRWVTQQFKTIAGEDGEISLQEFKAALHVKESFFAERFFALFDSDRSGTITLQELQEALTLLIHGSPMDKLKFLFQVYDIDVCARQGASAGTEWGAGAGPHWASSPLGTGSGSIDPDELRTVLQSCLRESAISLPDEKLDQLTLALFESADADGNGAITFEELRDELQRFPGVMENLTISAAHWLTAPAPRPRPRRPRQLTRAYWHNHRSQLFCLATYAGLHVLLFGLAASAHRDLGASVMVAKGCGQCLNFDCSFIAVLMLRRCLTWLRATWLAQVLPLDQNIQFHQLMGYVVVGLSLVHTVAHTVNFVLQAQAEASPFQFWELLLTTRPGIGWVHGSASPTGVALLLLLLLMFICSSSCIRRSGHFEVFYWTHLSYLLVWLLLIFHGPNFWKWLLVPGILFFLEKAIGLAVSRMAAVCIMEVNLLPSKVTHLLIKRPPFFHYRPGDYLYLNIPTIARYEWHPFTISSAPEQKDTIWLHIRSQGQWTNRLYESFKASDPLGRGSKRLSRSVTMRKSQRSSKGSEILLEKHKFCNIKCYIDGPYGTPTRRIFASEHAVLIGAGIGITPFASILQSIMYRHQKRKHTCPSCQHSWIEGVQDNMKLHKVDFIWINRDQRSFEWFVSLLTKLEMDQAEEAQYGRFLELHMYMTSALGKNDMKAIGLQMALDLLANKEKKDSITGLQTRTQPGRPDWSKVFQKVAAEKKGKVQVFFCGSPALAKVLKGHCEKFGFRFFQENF
Test [11] in a line: A549 cell viability effects, profiling panel, calcein-AM fluorescence, 48 h, basal (AID 1162). Note: test concentration not given here. The settings on record: higher = more signal.
Test [12] in a line: adipocyte viability effects, profiling panel, cell-based, 3T3-L1 adipocytes, calcein-AM fluorescence, 48 h, basal (AID 1163). Note: test concentration not given here. Conditions: 3T3-L1 adipocytes viability, higher = more signal.
Test [13] can be described thus: HepG2 cell viability effects, profiling panel, calcein-AM fluorescence, 48 h, basal (AID 1164). Note: test concentration not given here. The settings on record: higher = more signal.
Test [14] in a line: MM1S cell viability effects, profiling panel, calcein-AM fluorescence, 48 h, basal (AID 1165).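 Note: viability of MM1S multiple myeloma cells under basal unstimulated conditions; test concentration not given here.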 Conditions: higher = more signal.
The nature of test [15]: basal RPMI8226 viability, no added stimulus, profiling panel, cell-based, calcein-AM fluorescence, 48 h, PK04 Diversity Set (AID 1166).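 Note: cells grown under basal conditions without added stimulus; test concentration not given here.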 Conditions: RPMI8226 myeloma viability, higher = more signal.
Test [16] can be described thus: basal HepG2 mitochondrial membrane potential changes, profiling panel, cell-based, JC-1 fluorescence, 24 h, 100 nL compound (AID 1167). Note: test concentration not given here. The settings on record: higher = more signal.
Test [17] can be described thus: basal 3T3-L1 adipocyte mitochondrial potential changes, profiling panel, cell-based, JC-1 fluorescence, 3T3-L1 adipocytes, 24 h, 100 nL compound (AID 1168). Note: test concentration not given here. The settings on record: JC-1 mitochondrial fluorescence, higher = more signal, called active from +8 up or from −8 down.
The nature of test [18]: basal RPMI8226 mitochondrial membrane potential changes, profiling panel, cell-based, JC-1 fluorescence, 24 h, 100 nL compound (AID 1169). Note: test concentration not given here. Conditions: RPMI8226 myeloma, JC-1 mitochondrial potential fluorescence, higher = more signal.
Test [19] is described as follows: basal MM1S mitochondrial membrane potential changes, profiling panel, cell-based, JC-1 fluorescence, 24 h, 100 nL compound (AID 1170). Note: test concentration not given here. The settings on record: higher = more signal.
Test [20] in a line: A549 lung cancer cell viability effects, profiling panel, resazurin fluorescence, 24 h, PK04 Diversity Set (AID 1171). Note: test concentration not given here. The settings on record: higher = more signal, called active from +8 up or from −8 down.

Activity calls are given as the source filed them.

As for `CC(C)(C)OC(=O)CC[C@@]1(C(=O)NCC(O)CO)N=C(c2ccc(OCCCO)cc2)O[C@@H]1c1ccccc1N=[N+]=[N-]` (stereo not given in full), the z-score in test [1] is 1.99 (inactive); in test [3], 31.9 (active); in test [4], 28.4 (active); in [5], 3.82 (inactive); in test [6], 7.71 (inactive); in test [7], 0.123. Further, the z-score in test [8] was -2.77 (inactive); in [9] it was 1.03 (inactive); in test [10], -1.85; in [11], 1.79; in [12], -0.309; in test [13] it was 1.34. In addition, the z-score in test [14] was -0.312; in [15] it was 0.0549; in test [16] it was 1.73; in test [17], 2.9 (inactive); in test [18] it was 0.11; in [19], -0.884. Also, in test [20], the z-score was 0.642 (inactive). Also, in test [2], the composite z-score is 0.379.

As for `COCCOC(=O)N1C(=O)[C@@]2(c3cc(C#CC4=CCCCC4)ccc31)[C@H](C(N)=O)[C@H]1C(=O)O[C@H](c3ccccc3)[C@H](c3ccccc3)N1[C@@H]2c1ccc(OCCO)cc1`, the z-score in test [1] is 0.102 (inactive); in test [3], 6.77 (inactive); in test [4], 3.03 (inactive); in test [5] it was 2.5 (inactive); in [6], 1.96 (inactive); in [7], 0.375. The z-score was 1.54 (inactive) in test [8]; 1.41 (inactive) in test [9]; 1.96 in test [10]; -0.0731 in test [11]; -0.605 in test [12]; 0.575 in test [13]. Also, the z-score in test [14] is -2.37; in test [15], -2.99; in test [16] it was -2.31; in test [17], 1.22 (inactive); in [18], -0.799; in test [19], -1.82. In test [20], the z-score is -2.15 (inactive). In test [2], this compound returned a composite z-score of -0.273.

As to `CCCN1C(=O)[C@]2(CCS(=O)(=O)c3ccccc3)N=C(c3ccc(OCCCO)cc3)O[C@@H]2c2ccccc21`, the z-score in test [1] is 1.51 (inactive); in [3], 29.3 (active); in test [4], 21.2 (active); in test [5], 1.31 (inactive); in test [6], 0.471 (inactive); in [7] it was 1.42. Moreover, the z-score in [8] was -1.5 (inactive); in [9] it was -0.284 (inactive); in test [10], -1.17; in [11], 1.27; in test [12], 1.86; in test [13] it was -0.801. Moreover, the z-score in [14] was 0.0361; in [15], -1.97; in test [16] it was 0.28; in [17] it was -0.494 (inactive); in [18], -0.917; in test [19] it was -1.28. For the same compound, the z-score in test [20] was -1.57 (inactive). The composite z-score in test [2] was found to be 0.497.

In the case of `COc1ccc(C(=O)Nc2ccc(CN3C(=O)[C@@]4(O[C@@H](CC(=O)N5CCC[C@H]5CO)[C@H]([Si](C)(C)c5ccc(OC)cc5)[C@H]4C)c4ccccc43)cc2)cc1`, the z-score in [1] was 0.482 (inactive); in test [3] it was 5.52 (inactive); in [4], 1.06 (inactive); in [5], 0.146 (inactive); in test [6], 0.77 (inactive); in [7] it was 0.363. Moreover, the z-score in [8] was 1.21 (inactive); in test [9], 1.23 (inactive); in test [10] it was 4.5; in test [11], 0.571; in [12], 0.0638; in [13] it was 0.269. The z-score in test [14] is -2.5; in test [15] it was -3.93; in [16], 3.78; in test [17], 0.926 (inactive); in test [18], -1.09; in test [19] it was -0.447. In addition, in [20], the z-score was 0.336 (inactive). For the same compound, the composite z-score in [2] is 0.138.

As to `CC(C)C[C@@H]1NC(=O)[C@H]2C[C@@H](C(=O)NCCCCCCN)[C@@H](c3ccc(O)cc3)N2C1=O`, the z-score in test [1] is -0.63 (inactive); in test [3], 1.9 (inactive); in [4], 0.0643 (inactive); in test [5], -0.265 (inactive); in test [6], 0.3 (inactive); in test [7], -0.648. For the same compound, the z-score was 1.21 (inactive) in test [8]; 1.05 (inactive) in [9]; 0.315 in test [10]; -0.145 in [11]; 0.106 in test [12]; -0.766 in [13]. The z-score in test [14] was -0.495; in [15], -0.953; in [16], 0.414; in test [17], -0.217 (inactive); in [18] it was -0.279; in test [19] it was 0.861. The z-score in [20] was -0.939 (inactive). This compound displayed a composite z-score in test [2] of 0.51.
